In PubChem BioAssay (NCATS) one finds Potency data, which are given here for 13 molecules.

A short description of assay [1]: S16 Schwann cell viability assay (CellTiter-Glo assay) (AID 624031). Also: nearly all actives have a fitted effect of over 70% in size. The gist of the method:
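Native S16 Schwann cells (rat), serum-containing medium, overnight attachment then 24 h drug exposure at 37 °C/5% CO2. CellTiter-Glo ATP signal; normalized to cell-free and vehicle wells.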
On the technique in general: ATP-based viability assays read luminescence as a measure of living cells.

Another assay has as its system 3D7. Kind of assay: qHTS profiling for inhibitors of Plasmodium falciparum proliferation (AID 504749). Also: nearly all actives have a fitted effect of over 60% in size. Also: potency is read from the fitted curve at half-maximal effect. Particulars: P. falciparum in erythrocytes, SYBR Green DNA, 72 h; series mostly up to 12.8 µM. The gist of the method:
(§1)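 Parasite proliferation within erythrocytes, 72 h exposure. Endpoint: SYBR Green I fluorescence after overnight lysis at room temperature. Controls: 0.29 uM artemisinin, DMSO.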
For orientation: Quantitative high-throughput screening tests each substance at several concentrations.

The test system of a further assay is 7G8. The description is as above. Particulars: P. falciparum in erythrocytes, SYBR Green DNA, 72 h; series mostly up to 12.8 µM. The gist of the method:
as §1

For the next assay, the system named is AA1029. The assay is described as above. Conditions: P. falciparum in erythrocytes, SYBR Green DNA, 72 h; series mostly up to 12.8 µM. Summed up:
as §1

A further assay deals with ATS189. Described as above. Particulars: P. falciparum in erythrocytes, SYBR Green DNA, 72 h; series mostly up to 12.8 µM. Summed up:
as §1

The next assay deals with CP191. The assay is described as above. Conditions: P. falciparum in erythrocytes, SYBR Green DNA, 72 h; series mostly up to 12.8 µM. The gist of the method:
as §1

For the next assay, the system named is CP194. The description is as above. Particulars: P. falciparum in erythrocytes, SYBR Green DNA, 72 h; series mostly up to 12.8 µM. Summed up: as §1
The next assay relates to CP203. The description is as above. Conditions: P. falciparum in erythrocytes, SYBR Green DNA, 72 h; series mostly up to 12.8 µM. The gist of the method:
as §1

The next assay deals with CP215. The description is as above. Particulars: P. falciparum in erythrocytes, SYBR Green DNA, 72 h; series mostly up to 28.7 µM. The gist of the method: as §1
The subject of another assay is CP237. The description is as above. Conditions: P. falciparum in erythrocytes, SYBR Green DNA, 72 h; series mostly up to 12.8 µM. The gist of the method: as §1
A further assay concerns CP247. The assay is described as above. Conditions: P. falciparum in erythrocytes, SYBR Green DNA, 72 h; series mostly up to 12.8 µM. Summed up: as §1
For a further assay, the system named is CP268. The description is as above. Particulars: P. falciparum in erythrocytes, SYBR Green DNA, 72 h; series mostly up to 12.8 µM. The gist of the method: as §1
The next assay has as its system CP286. Described as above. Conditions: P. falciparum in erythrocytes, SYBR Green DNA, 72 h; series mostly up to 12.8 µM. Summed up: as §1
In a further assay the test system is DIV30. The description is as above. Particulars: P. falciparum in erythrocytes, SYBR Green DNA, 72 h; series mostly up to 12.8 µM. Summed up: as §1
For the next assay, the system named is ICS. The assay is described as above. Particulars: P. falciparum in erythrocytes, SYBR Green DNA, 72 h; series mostly up to 12.8 µM. The gist of the method:
as §1

The subject of a further assay is P94_40. Described as above. Conditions: P. falciparum in erythrocytes, SYBR Green DNA, 72 h; series mostly up to 12.8 µM. The gist of the method:
as §1

In a further assay the test system is PAD. The description is as above. Conditions: P. falciparum in erythrocytes, SYBR Green DNA, 72 h; series mostly up to 12.8 µM. Summed up:
as §1

Another assay concerns PC26. Described as above. Particulars: P. falciparum in erythrocytes, SYBR Green DNA, 72 h; series mostly up to 12.8 µM. Summed up: as §1
For the next assay, the system named is TAB109. The assay is described as above. Conditions: P. falciparum in erythrocytes, SYBR Green DNA, 72 h; series mostly up to 12.8 µM. Summed up:
as §1

A further assay relates to TAB165. The description is as above. Conditions: P. falciparum in erythrocytes, SYBR Green DNA, 72 h; series mostly up to 12.8 µM. Summed up:
as §1

Results filed as inconclusive are left out. Active and inactive are the calls of the source. Calls follow the shape of the dose curve; as a rule, active = well fitted curve in the direction sought with a large enough effect; inconclusive = small, poorly fitted or top-dose-only effect, or another doubt; inactive = no such curve, though single readings can be large; an effect the other way counts as inactive or inconclusive.

As for `CO[C@]1(NC(=O)CSCC#N)C(=O)N2C(C(=O)O)=C(CSc3nnnn3C)CS[C@H]21`, the Potency entry (in assay [1]; in the assay on 3D7; with 7G8; with AA1029; in the assay on ATS189; in the assay on CP191) was “inactive” throughout. In addition, the Potency result in the assay with CP194, in the assay with CP203, in the assay on CP215, in the assay with CP237, in the assay on CP247 and in the assay with CP268 was “inactive” in each case. The Potency result in the assay on CP286, in the assay with DIV30, with ICS, in the assay on P94_40, in the assay on PAD and with PC26 was “inactive” in each case. For the same molecule, the Potency entry in the assay with TAB109 and in the assay with TAB165 was “inactive” each time.
For the molecule `CN(C)[C@@H]1C(=O)C(C(N)=O)=C(O)[C@]2(O)C(=O)C3=C(O)c4c(O)ccc(Cl)c4[C@H](O)[C@H]3C[C@@H]12`, the Potency entry (in [1]; in the assay with ATS189; in the assay with CP191; with CP194; in the assay on CP203; in the assay with CP215) was “inactive” each time. Besides, the Potency entry in the assay on CP247, with CP268, in the assay on DIV30, in the assay with P94_40 and with PC26 was “inactive” in each case. Moreover, the Potency with ICS was 3.98 µM (active).
`C[C@H](NCCc1ccc(O)cc1)[C@@H](O)c1ccc(O)cc1`: the Potency entry (in [1]; in the assay with 3D7; in the assay with 7G8; in the assay on AA1029; in the assay with ATS189; in the assay with CP191) was “inactive” in each case. For the same molecule, the Potency entry in the assay on CP194, in the assay on CP203, with CP215, with CP237, with CP247 and in the assay on CP268 was “inactive” in each case. For the same molecule, the Potency entry with CP286, in the assay with DIV30, in the assay with ICS, in the assay on P94_40, with PAD and in the assay on PC26 was “inactive” in each case. The Potency entry with TAB109 and in the assay with TAB165 was “inactive” throughout.
In the case of `O=C(C1CCCCC1)N1CC(=O)N2CCc3ccccc3[C@@H]2C1`, the Potency result in assay [1] is “inactive”.
In the case of `O=C(c1ccccc1)c1ccc2n1CC[C@H]2C(=O)O`, the Potency entry (in assay [1]; in the assay with 3D7; in the assay on 7G8; in the assay with AA1029; with ATS189; in the assay on CP191) was “inactive” in each case. Moreover, the Potency result in the assay with CP194, with CP203, in the assay on CP215, with CP237, in the assay on CP247 and in the assay with CP268 was “inactive” in each case. The Potency entry in the assay with CP286, with DIV30, with ICS, in the assay on P94_40, in the assay with PAD and in the assay on PC26 was “inactive” each time. The Potency result in the assay on TAB109 and in the assay on TAB165 was “inactive” throughout.
For `N[C@@H](CO)C(=O)NNCc1ccc(O)c(O)c1O`, the Potency result in the assay on 3D7, in the assay with 7G8, in the assay with AA1029, in the assay with ATS189, in the assay with CP191 and in the assay with CP194 was “inactive” in each case. The Potency entry with CP203, with CP215, with CP237, with CP247, in the assay with CP268 and in the assay on CP286 was “inactive” in each case. The Potency entry with DIV30, with ICS, in the assay with P94_40, with PAD, in the assay on PC26 and in the assay on TAB109 was “inactive” each time. Moreover, the Potency result with TAB165 was “inactive”.
Take `CCCN[C@@H](C)C(=O)Nc1ccccc1C`: the Potency entry (in assay [1]; with 3D7; in the assay with 7G8; in the assay with AA1029; with ATS189; with CP191) was “inactive” throughout. The Potency result in the assay on CP194, with CP203, in the assay on CP215, with CP237, with CP247 and in the assay on CP268 was “inactive” each time. Besides, the Potency result with CP286, with DIV30, with ICS, in the assay on P94_40, in the assay on PAD and with PC26 was “inactive” throughout. The Potency entry in the assay with TAB109 and in the assay on TAB165 was “inactive” throughout.
Consider `CC[C@]1(C)CC(=O)NC1=O`, for which the Potency entry (in assay [1]; in the assay with 3D7; with 7G8; in the assay with AA1029; in the assay on ATS189; in the assay with CP191) was “inactive” throughout. The Potency entry with CP194, with CP215, in the assay on CP237, with CP247, with CP268 and with CP286 was “inactive” in each case. The Potency entry with DIV30, with ICS, in the assay with P94_40, in the assay with PAD, in the assay with PC26 and with TAB109 was “inactive” in each case. Also, in the assay on TAB165, the Potency result was “inactive”.
On to `CC[C@H](NC(C)C)[C@H](O)c1ccc(O)c(O)c1`, for which the Potency entry (in assay [1]; in the assay with AA1029; with ATS189; in the assay with CP191; in the assay on CP194; with CP203) was “inactive” throughout. Also, the Potency entry in the assay on CP215, in the assay with CP237, in the assay on CP268, in the assay on CP286, in the assay on DIV30 and in the assay on P94_40 was “inactive” throughout. For the same molecule, the Potency entry in the assay with PAD, in the assay on PC26, with TAB109 and with TAB165 was “inactive” each time.
`C[C@@H]1c2cccc(O)c2C(O)=C2C(=O)[C@@]3(O)C(O)=C(C(N)=O)C(=O)[C@@H](N(C)C)[C@@H]3[C@@H](O)[C@@H]21`: the Potency entry (in assay [1]; in the assay with CP191; with CP215; with CP247) was “inactive” throughout. For the same molecule, the Potency in the assay with 7G8 is 3.98 µM (active); with ICS it was 3.55 µM (active).
Take `C[C@@H]1COc2c(N3CCN(C)CC3)c(F)cc3c(=O)c(C(=O)O)cn1c23`: the Potency result (in assay [1]; with 3D7; in the assay with 7G8; with AA1029; in the assay on ATS189; in the assay on CP191) was “inactive” throughout. Besides, the Potency result in the assay with CP194, in the assay with CP203, in the assay with CP215, in the assay with CP237, in the assay on CP247 and in the assay on CP268 was “inactive” throughout. For the same molecule, the Potency result in the assay with CP286, with DIV30, in the assay on ICS, with P94_40, in the assay on PAD and with PC26 was “inactive” each time. Further, the Potency result with TAB109 and in the assay with TAB165 was “inactive” throughout.
For the molecule `CC(=O)N(CC(O)CN(C(C)=O)c1c(I)c(C(=O)NC[C@@H](O)CO)c(I)c(C(=O)NC[C@@H](O)CO)c1I)c1c(I)c(C(=O)NC[C@@H](O)CO)c(I)c(C(=O)NC[C@@H](O)CO)c1I`, the Potency entry (in assay [1]; with 3D7; in the assay on 7G8; in the assay with AA1029; in the assay on ATS189; in the assay with CP191) was “inactive” each time. In addition, the Potency result in the assay on CP194, in the assay with CP203, in the assay on CP215, with CP237, in the assay on CP247 and with CP268 was “inactive” each time. For the same molecule, the Potency result in the assay with CP286, with DIV30, in the assay on ICS, in the assay on P94_40, with PAD and in the assay on PC26 was “inactive” each time. Further, the Potency result in the assay with TAB109 and with TAB165 was “inactive” each time.
On to `CCN[C@@H]1C[C@H](C)S(=O)(=O)c2sc(S(N)(=O)=O)cc21`, for which the Potency result with 3D7, in the assay with 7G8, in the assay on AA1029, in the assay with ATS189, in the assay with CP191 and with CP194 was “inactive” throughout. For the same molecule, the Potency result in the assay with CP203, with CP215, in the assay with CP237, in the assay with CP247, with CP268 and with CP286 was “inactive” throughout. Further, the Potency entry in the assay with DIV30, with ICS, in the assay on P94_40, with PAD, in the assay on PC26 and in the assay with TAB109 was “inactive” each time. In addition, in the assay on TAB165, the Potency entry was “inactive”.
